Reference: the supplement of paper PMC10127200
Structures can show the parent of a compound that is named as a salt.

How the values were obtained:
Test in all cases: Euclidean distance of Cell Painting phenotypic profile (signed KS, 77 features) to DMSO centroid (dimensionless distance); 5 or 10 uM (library dependent); higher = stronger phenotypic change vs DMSO (phenoactivity)
Conditions in all cases: 48 h
786-O = system: 786-O
Procedure, shortened: (§1)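 At 10 or 5 uM, as set by the library, and 0.1% DMSO final, compounds were applied for 48 h to five cancer lines and one healthy fibroblast line. Stained cells were imaged confocally at 20X in 9 fields per well, and Harmony extracted 77 features scored as signed Kolmogorov-Smirnov statistics against vehicle wells on the same plate. Profiles underwent plate-position correction, correlation weighting and replicate averaging at the top dose. Phenoactivity is the Euclidean distance from each such profile to the median vehicle profile.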

A549 = system: A549
Procedure, shortened: as §1

DU145 = system: DU145
Procedure, shortened: as §1

FB = system: FB
Procedure, shortened: as §1

HEPG2 = system: HEPG2
Procedure, shortened: as §1

OVCAR4 = system: OVCAR4
Procedure, shortened: as §1

SMILES | Euclidean distance (786-O) | Euclidean distance (A549) | Euclidean distance (DU145) | Euclidean distance (FB) | Euclidean distance (HEPG2) | Euclidean distance (OVCAR4)
O=C(O)c1ccc(C=C2SC(=S)N(c3cccc(C(F)(F)F)c3)C2=O)cc1 | 0.542 | 0.983 | 0.711 | 0.939 | 0.977 | 1.56
Nc1nccc(Oc2ccc(NC(=O)c3c[nH]cc(-c4ccc(F)cc4)c3=O)cc2F)c1Cl | 1.57 | 1.17 | 1.56 | 1.94 | 1.17 | 1.62
O=C(O)C(=O)O.[NH-][C@@H]1CCCC[C@H]1[NH-].[Pt+2] [Oxaliplatin] | 3.37 | 3.26 | 1.5 | 2.95 | 3.19 | 3.47
Nc1nc2[nH]cc(CCc3ccc(C(=O)N[C@@H](CCC(=O)O)C(=O)O)cc3)c2c(=O)[nH]1 [Pemetrexed Disodium Hydrate] | 2.12 | 2.97 | 1.28 | 0.937 | 2.46 | 2.8
N[C@@H]1c2cccnc2[C@H](OC(=O)N2CCC(n3c(=O)[nH]c4ncccc43)CC2)CC[C@H]1c1cccc(F)c1F | 1.04 | 0.68 | 0.986 | 1.29 | 0.768 | 1.31
OCCn1cc(-c2cnc3nnn(Cc4ccc5ncccc5c4)c3n2)cn1 | 0.916 | 0.988 | 0.98 | 0.792 | 1.2 | 1.08
COc1ccc(F)c(F)c1C(=O)c1cnc(NC2CCN(S(C)(=O)=O)CC2)nc1N | 2.79 | 3.51 | 2.68 | 2.58 | 3.18 | 4.31
N[C@@H]1CCCC[C@H]1N.O=C([O-])C(=O)[O-].[Pt+2] [Eloxatin] | 3.84 | 3.01 | 1.15 | 3.29 | 2.14 | 3.55
O[C@@H]1CO[C@H]2[C@@H]1OC[C@@H]2O [Isosorbide] | 1.15 | 0.673 | 1.24 | 1.02 | 0.565 | 1.64
O=C(O)C1(C(=O)O)CCC1.[NH2-].[NH2-].[Pt+2] [Carboplatin] | 2.76 | 1.98 | 2.65 | 2.23 | 2.58 | 2.66
CC(C)CN(C[C@@H](O)[C@H](Cc1ccccc1)NC(=O)O[C@H]1CO[C@H]2OCC[C@H]21)S(=O)(=O)c1ccc(N)cc1 [Darunavir Ethanolate] | 0.575 | 0.867 | 1.31 | 0.84 | 0.355 | 0.797
O=C(Nc1cccc2c(=O)cc(-c3nnn[nH]3)oc12)c1ccc(OCCCCc2ccccc2)cc1 [Pranlukast] | 0.942 | 1.36 | 0.906 | 0.842 | 1.13 | 0.86
CN1C2CCCC1CC(NC(=O)c1nn(C)c3ccccc13)C2 (stereo not drawn) [Granisetron] | 1.06 | 0.852 | 0.646 | 1.23 | 1 | 2.06
CC(COc1ccccc1)N(CCCl)Cc1ccccc1 (stereo not drawn) [Phenoxybenzamine HCl] | 1.48 | 0.892 | 1.06 | 0.978 | 0.778 | 1.55
Cc1ccc(O)c([C@H](CCN(C(C)C)C(C)C)c2ccccc2)c1 [Tolterodine tartrate] | 1.87 | 0.728 | 0.897 | 1.13 | 1.19 | 1.58
CCN(CCO)CCCC(C)Nc1ccnc2cc(Cl)ccc12 (stereo not drawn) [Hydroxychloroquine Sulfate] | 3.48 | 3.08 | 2.6 | 5.29 | 2.92 | 3.58
CC(C)(C)NCC(O)COc1cccc2c1CCC(=O)N2 (stereo not drawn) [Carteolol HCl] | 1.14 | 0.612 | 0.836 | 1.22 | 0.541 | 2.01
C[C@]12CC[C@@H]3c4ccc(O)cc4CC[C@H]3[C@@H]1CC[C@@H]2O [Estradiol] | 1.17 | 0.515 | 2.36 | 1.1 | 0.515 | 1.04
COC(=O)CCC(=O)CN [Methyl Aminolevulinate Hydrochloride] | 1.52 | 0.774 | 0.717 | 0.88 | 0.566 | 1.34
COc1cnc(-n2cnc(C)n2)c2[nH]cc(C(=O)C(=O)N3CCN(C(=O)c4ccccc4)CC3)c12 | 1.35 | 0.841 | 0.792 | 0.569 | 1.32 | 0.969
O=C(c1cccc(Cl)c1F)N1CCN(Cc2cccc(Nc3nccs3)n2)CC1 | 2.99 | 3.18 | 1.34 | 2.34 | 2.74 | 2.83
CCc1c(O)cc(O)c(C(=O)c2ccc(OCCN3CCOCC3)c(OC)c2)c1CC(=O)N(CCOC)CCOC | 2.14 | 3.28 | 2.34 | 3.63 | 2.39 | 3.18
CNC[C@@H](O)c1ccc(O)c(O)c1 [L-Adrenaline] | 1.4 | 0.654 | 0.94 | 1.3 | 0.928 | 0.954
O=C(OCC(O)CO)c1ccccc1Nc1ccnc2cc(Cl)ccc12 (stereo not drawn) [Glafenine HCl] | 1.07 | 0.79 | 0.824 | 1.52 | 0.968 | 1.04

SMILES | Euclidean distance (786-O) | Euclidean distance (A549) | Euclidean distance (DU145) | Euclidean distance (FB) | Euclidean distance (HEPG2) | Euclidean distance (OVCAR4)
C[C@H]1COC2(CCN(c3nc(=O)c4cc(C(F)(F)F)cc([N+](=O)[O-])c4s3)CC2)O1 (racemic) [BTZ043 Racemate] | 1.5 | 0.656 | 1.01 | 1.47 | 0.565 | 0.748
CCC[C@@H]1C[C@@H](C(=O)N[C@@H]([C@H]2O[C@H](SC)[C@H](O)[C@@H](O)[C@H]2O)[C@@H](C)O)N(C)C1 [Lincomycin HCl] | 1.49 | 0.984 | 0.817 | 1.01 | 0.457 | 1.31
Nc1ccn([C@H]2CC[C@@H](CO)O2)c(=O)n1 [Zalcitabine] | 1.06 | 0.768 | 1.6 | 0.942 | 2.07 | 1.13
CN1CCC(=C2c3ccccc3C=Cc3ccccc32)CC1 [Cyproheptadine HCl] | 1.25 | 0.786 | 1.84 | 2.04 | 2.64 | 1.39
C=CC1=C(C(=O)O)N2C(=O)[C@@H](NC(=O)/C(=N\O)c3csc(N)n3)[C@H]2SC1 [Cefdinir] | 0.892 | 0.765 | 2.48 | 1.4 | 1.17 | 0.686
CCCS(=O)(=O)Nc1ccc(F)c(C(=O)c2c[nH]c3ncc(-c4ccc(Cl)cc4)cc23)c1F [Vemurafenib (PLX4032. RG7204)] | 1.14 | 1.53 | 1.68 | 1.23 | 2.32 | 1.06
O=C(Nc1cccnn1)N1CCC(=Cc2cccc(Oc3ccc(C(F)(F)F)cn3)c2)CC1 | 1.52 | 1.02 | 1.2 | 0.799 | 1.66 | 1.21
CCCCCCCCCCCCCCCC(=O)O[C@@H]1[C@@H](O)[C@@H](O)[C@@H]([C@H](NC(=O)[C@@H]2C[C@@H](CCC)CN2C)[C@H](C)Cl)O[C@@H]1SC [Clindamycin palmitate HCl] | 1.39 | 1.05 | 0.981 | 1.12 | 0.578 | 1.08
CNCCC=C1c2ccccc2CCc2ccccc21 [Nortriptyline hydrochloride] | 1.69 | 1.13 | 1.37 | 1.82 | 1.8 | 1.69
CCCCCCCCCC(=O)OC1(c2ccc(Cl)cc2)CCN(CCCC(=O)c2ccc(F)cc2)CC1 [Haloperidol Decanoate] | 0.828 | 1.13 | 1.01 | 0.816 | 0.961 | 1.26
Fc1ccc(C(c2ccc(F)cc2)N2CCN(C/C=C/c3ccccc3)CC2)cc1 [Flunarizine 2HCl] | 0.978 | 1.16 | 1.34 | 0.938 | 2.13 | 1.24
CC(C)(CO)[C@@H](O)C(=O)NCCCO [D panthenol] | 1.37 | 0.791 | 0.819 | 1.14 | 0.659 | 1.64
Cn1cc(-c2ccc(S(=O)(=O)n3ccc(/C=C/C(=O)Nc4ccccc4N)c3)cc2)cn1 | 2.25 | 2.63 | 2.82 | 2.84 | 3.21 | 3.37
O=C1C[C@@H](c2ccc(O[C@@H]3O[C@H](CO)[C@@H](O)[C@H](O)[C@H]3O)cc2)Oc2cc(O)ccc21 [Liquiritin] | 1.07 | 0.817 | 0.781 | 1.59 | 0.642 | 1.16
COc1cc(/C=C/C(=O)N2CCN(CC(=O)N3CCCC3)CC2)cc(OC)c1OC [Cinepazide maleate] | 1.21 | 0.96 | 1.04 | 1.16 | 0.337 | 1.41
S=c1nc[nH]c2nc[nH]c12 [6-Mercaptopurine (6-MP) Monohydrate] | 1.29 | 0.49 | 0.673 | 0.989 | 1.81 | 0.591
C=CC(=O)Nc1cc(Nc2nccc(-n3cc(CN(C)C)c(-c4ccccc4)n3)n2)c(OC)cc1N1CCOCC1 | 0.904 | 1.76 | 1.79 | 1.2 | 1.27 | 2.16
Nc1ccc(O)c(C(=O)O)c1 [Mesalamine] | 1.49 | 0.636 | 2.08 | 1.06 | 0.538 | 1.24
CC(=O)Oc1cc2c(s1)CCN(C(C(=O)C1CC1)c1ccccc1F)C2 (stereo not drawn) [Prasugrel Hydrochloride] | 0.877 | 0.726 | 0.888 | 0.495 | 0.448 | 0.803
N[C@@H](Cc1cc(I)c(Oc2ccc(O)c(I)c2)c(I)c1)C(=O)O [Liothyronine Sodium] | 0.896 | 0.796 | 0.838 | 1.56 | 1.41 | 0.927
CCn1cc(C(=O)O)c(=O)c2ccc(C)nc21 [Nalidixic acid] | 1.33 | 0.755 | 1.12 | 1.07 | 0.602 | 1.5
O=C1NCC2(CCN(CCc3ccccc3)CC2)O1 [Fenspiride HCl] | 0.914 | 1.2 | 1.2 | 1.2 | 1.08 | 1.26
O=C(OCc1ccccc1)c1ccccc1 [Benzyl benzoate] | 0.857 | 1.28 | 0.936 | 0.794 | 0.831 | 1.33
COC1=C(OC)C(=O)C(CCCCCCCCCCO)=C(C)C1=O [Idebenone] | 1.45 | 0.641 | 0.677 | 1.22 | 1.05 | 0.744
